Test [1] addresses Paired box protein Pax-6 (Homo sapiens) (UniProt P26367). The experiment in a line: ATG_Pax6_CIS: Attagene CIS-FACTORIAL HepG2 Assay for human Paired Box 6 (PAX6) (AID 2282956). The following applies: HepG2 CIS-FACTORIAL PAX6 reporter transcription, RNA readout; actives raise or lower the signal. An outline of the steps:
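DMSO-referenced bidirectional fits of reporter mRNA fluorescence; HepG2 with transient cis-promoter MRTUs, 24 h post-dose, RT-PCR plus capillary electrophoresis detection.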

A short description of test [2]: ATG_PPRE_CIS: Attagene CIS-FACTORIAL HepG2 Assay for human Peroxisome Proliferator-activated Response Element (PPRE) (AID 2282958). The following applies: HepG2 PPRE cis-element reporter, Attagene transcription factor profiling; actives raise or lower the signal. An outline of the steps:
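After human HepG2 hepatoma cells were transiently transfected with cis-promoter reporter constructs, they were exposed to test chemicals for 24 hours. Reporter RNA was then reverse-transcribed, PCR-amplified, FAM-labeled, HpaI-digested and quantified by capillary electrophoresis.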

Test [3] is described as follows: ATG_Sox_CIS: Attagene CIS-FACTORIAL HepG2 Assay for human SRY-box transcription factor (SOX) (AID 2282960). The settings on record: HepG2 Attagene cis-factorial SOX reporter, mRNA; actives raise or lower the signal. A digest of the protocol: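 Using transiently transfected HepG2 cells, reporter transcription driven by cis elements was assessed 24 h after dosing. Signal was fluorescence of capillary-separated RT-PCR products, with DMSO defining baseline activity.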

Test [4] deals with Transcription factor Sp1 (Homo sapiens) (UniProt P08047). The experiment in a line: ATG_Sp1_CIS: Attagene CIS-FACTORIAL HepG2 Assay for human Specificity Protein 1 (Sp1) (AID 2282961). The settings on record: HepG2 Sp1 cis-reporter transcription, actives raise or lower the signal. A digest of the protocol:
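After transient transfection of HepG2 cells with cis-promoter reporter units and 24 h chemical treatment, reporter transcripts were quantified by RT-PCR and capillary electrophoresis fluorescence. Gain- and loss-of-signal fitted against DMSO.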

Test [5] can be described thus: ATG_SREBP_CIS: Attagene CIS-FACTORIAL HepG2 Assay for human Sterol Regulatory Element Binding (SREBP) (AID 2282962). The following applies: HepG2 Attagene cis-factorial SREBP reporter, mRNA; actives raise or lower the signal. An outline of the steps:
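In this cis-format assay, HepG2 liver cells express reporters controlled by promoter elements responsive to native transcription factors. Exposure lasts 24 h; reporter mRNA fluorescence from capillary electrophoresis gives the signal, fitted bidirectionally against DMSO.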

In test [6] the target is Signal transducer and activator of transcription 3 (Homo sapiens) (UniProt P40763). The experiment in a line: ATG_STAT3_CIS: Attagene CIS-FACTORIAL HepG2 Assay for human Signal Transducer and Activator of Transcription 3 (STAT3) (AID 2282963). The following applies: HepG2, Attagene cis-factorial STAT3 reporter transcription; actives raise or lower the signal. An outline of the steps:
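Uses human liver HepG2 transiently carrying cis-regulated reporter transcription units. Following 24 h dosing, reporter mRNA induction was detected by RT-PCR and capillary electrophoresis, analysed bidirectionally versus DMSO.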

Test [7] can be described thus: ATG_TA_CIS: Attagene CIS-FACTORIAL HepG2 Assay for human TA Basal Promoter (AID 2282964). The following applies: HepG2 Attagene CIS-factorial TA basal promoter reporter; actives raise or lower the signal. An outline of the steps: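 Transient MRTU transfection of HepG2 preceded 24 h compound exposure. Reporter mRNA levels were then read by RT-PCR with capillary electrophoresis, and this background-control endpoint was fitted bidirectionally to DMSO.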

Test [8] is described as follows: ATG_TCF_b_cat_CIS: Attagene CIS-FACTORIAL HepG2 Assay for human T-Cell-Factor with beta-catenin (TCF/b-cat) (AID 2282965). The settings on record: HepG2 TCF/beta-catenin cis-reporter transcription, actives raise or lower the signal. A digest of the protocol:
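HepG2 cells transiently transfected with multiple cis-promoter-regulated reporter transcription units, so endogenous transcription factor activity is measured. Reporter mRNA read 24 hours after dosing by RT-PCR, fluorescent labelling and capillary electrophoresis; bidirectional fitting against DMSO.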

Test [9] is described as follows: ATG_TAL_CIS: Attagene CIS-FACTORIAL HepG2 Assay for human TAL Basal Promoter (AID 2282966).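 Further: background control endpoint measuring basal TAL promoter reporter mRNA not a specific factor.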 The following applies: HepG2 Attagene cis-factorial TAL promoter reporter; actives raise or lower the signal. A digest of the protocol:
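Background-control endpoint: basal TAL promoter reporter transcripts in transiently transfected HepG2, measured 24 h after dosing. Read-out by RT-PCR with fluorescent primer extension and capillary electrophoresis; gain or loss of signal fitted relative to DMSO.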

A short description of test [10]: ATG_TGFb_CIS: Attagene CIS-FACTORIAL HepG2 Assay for human Transforming Growth Factor (TGF) (AID 2282967). The following applies: HepG2 Attagene CIS TGFb reporter, mRNA transcription; actives raise or lower the signal. An outline of the steps:
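After a 24-hour incubation with compound, transfected HepG2 cells were lysed for RNA; reporter cDNA was amplified, fluorescently end-labeled and separated by CE. DMSO served as baseline for bidirectional fits.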

Test [11] can be described thus: ATG_VDRE_CIS: Attagene CIS-FACTORIAL HepG2 Assay for human Vitamin D Receptor Element (VDRE) (AID 2282968). The settings on record: HepG2 VDRE cis-reporter transcription, actives raise or lower the signal. An outline of the steps:
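Transfected HepG2 reporter cells, chemical treatment 24 h. RNA isolated, cDNA amplified with reporter-specific primers, products analysed by capillary electrophoresis. Endpoint fitted in both directions versus DMSO.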

For test [12], the target named is X-box-binding protein 1 (Homo sapiens) (UniProt P17861). The experiment in a line: ATG_Xbp1_CIS: Attagene CIS-FACTORIAL HepG2 Assay for human X-box Binding Protein 1 (XBP1) (AID 2282972). The settings on record: HepG2 XBP1 cis-element reporter, Attagene multiplex; actives raise or lower the signal. An outline of the steps:
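Changes in reporter transcript abundance, read by RT-PCR and capillary electrophoresis, reflect endogenous transcription factor activity. Transfected HepG2 cells received compound for 24 hours; DMSO defined baseline for bidirectional analysis.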

Test [13] can be described thus: ATG_RORE_CIS: Attagene CIS-FACTORIAL HepG2 Assay for human RAR-related Orphan Receptor Element (RORE) (AID 2282959). The settings on record: HepG2 Attagene cis-factorial RORE reporter, mRNA; actives raise or lower the signal. A digest of the protocol: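 Measured here: transcript induction of a cis-regulated reporter in HepG2 cells transiently transfected via FuGene 6. After 24 h, RNA was processed by RT-PCR and fluorescent capillary electrophoresis; DMSO defined baseline activity.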

In test [14] the target is Estrogen receptor (Homo sapiens) (UniProt P03372). The experiment in a line: ATG_ERa_TRANS: Attagene TRANS-FACTORIAL HepG2 Assay for human Estrogen Receptor alpha (ERa) (AID 2282970; active means hit-call score of the fitted dose curve at least 0.9, where 1 is the maximum). The following applies: HepG2 Attagene TRANS ERa GAL4 reporter, mRNA. A digest of the protocol:
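Reporter transcripts were measured 24 h after dosing by RT-PCR with fluorescent primer extension and capillary electrophoresis. The system is transiently transfected HepG2 expressing exogenous NR-Gal4 chimeras driving GAL4-UAS reporters; DMSO is the baseline.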

A short description of test [15]: ATG_M_19_TRANS: Attagene TRANS-FACTORIAL HepG2 Assay for M19 Transcription Factor (Internal Marker) (AID 2282974; active means hit-call score of the fitted dose curve at least 0.9, where 1 is the maximum). The following applies: HepG2 Attagene TRANS-FACTORIAL M19 internal marker reporter. A digest of the protocol:
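Gain-of-signal in reporter mRNA, relative to DMSO, was scored from capillary electrophoresis fluorescence. HepG2 cells carried transiently transfected multiple reporter transcription units and were incubated with test chemicals for 24 h.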

In test [16] the target is Nuclear receptor subfamily 1 group I member 3 (Homo sapiens) (UniProt Q14994). The experiment in a line: ATG_CAR_TRANS: Attagene TRANS-FACTORIAL HepG2 Assay for human Constitutive Androstane Receptor (CAR) (AID 2282969; active means hit-call score of the fitted dose curve at least 0.9, where 1 is the maximum;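 further: activators raise reporter mRNA above DMSO so AC50 marks induction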). The settings on record: HepG2 Attagene TRANS-FACTORIAL CAR reporter. A digest of the protocol: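 Steps: transient transfection of HepG2 with multiple GAL4-UAS reporter units; 24 h compound incubation; RNA isolation, RT-PCR, 6-FAM primer extension, HpaI digest; capillary electrophoresis. Gain-of-signal relative to DMSO negative control.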
Sequence of Nuclear receptor subfamily 1 group I member 3 (Homo sapiens) (Q14994 whole entry, looked up, the tested form may be a part): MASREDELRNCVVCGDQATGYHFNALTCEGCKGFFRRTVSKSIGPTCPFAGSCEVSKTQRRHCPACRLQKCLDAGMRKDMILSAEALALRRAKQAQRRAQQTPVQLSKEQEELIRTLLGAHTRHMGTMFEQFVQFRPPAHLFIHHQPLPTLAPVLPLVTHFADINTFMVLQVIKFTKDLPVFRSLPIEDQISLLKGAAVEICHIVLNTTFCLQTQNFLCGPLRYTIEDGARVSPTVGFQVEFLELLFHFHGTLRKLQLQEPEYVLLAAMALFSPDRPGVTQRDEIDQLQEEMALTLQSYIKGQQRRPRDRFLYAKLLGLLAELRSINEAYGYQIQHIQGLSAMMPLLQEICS

The nature of test [17]: ATG_GAL4_TRANS: Attagene TRANS-FACTORIAL HepG2 Assay for GAL4 (Internal Marker) (AID 2282976; active means hit-call score of the fitted dose curve at least 0.9, where 1 is the maximum). The following applies: HepG2 Attagene TRANS GAL4 internal marker reporter. A digest of the protocol: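 In transfected human HepG2 liver cells dosed 24 h, GAL4 reporter mRNA serves as a baseline marker. Detection by RT-PCR with fluorescent capillary electrophoresis, activity fitted upward relative to DMSO.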

For test [18], the target named is Steroid hormone receptor ERR1 (Homo sapiens) (UniProt P11474). The experiment in a line: ATG_ERRa_TRANS: Attagene TRANS-FACTORIAL HepG2 Assay for human Estrogen-Related Receptor alpha (ERRa) (AID 2282971; active means hit-call score of the fitted dose curve at least 0.9, where 1 is the maximum). The settings on record: HepG2 Attagene TRANS reporter, ERRa transactivation. An outline of the steps: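 Reporter transcripts from ERRa-Gal4 chimera activity measured in transiently transfected human HepG2 cells 24 hours after dosing, using RT-PCR with 6-FAM primer extension, HpaI digestion and capillary electrophoresis; DMSO is baseline.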
Sequence of Steroid hormone receptor ERR1 (Homo sapiens) (P11474 whole entry, looked up, the tested form may be a part): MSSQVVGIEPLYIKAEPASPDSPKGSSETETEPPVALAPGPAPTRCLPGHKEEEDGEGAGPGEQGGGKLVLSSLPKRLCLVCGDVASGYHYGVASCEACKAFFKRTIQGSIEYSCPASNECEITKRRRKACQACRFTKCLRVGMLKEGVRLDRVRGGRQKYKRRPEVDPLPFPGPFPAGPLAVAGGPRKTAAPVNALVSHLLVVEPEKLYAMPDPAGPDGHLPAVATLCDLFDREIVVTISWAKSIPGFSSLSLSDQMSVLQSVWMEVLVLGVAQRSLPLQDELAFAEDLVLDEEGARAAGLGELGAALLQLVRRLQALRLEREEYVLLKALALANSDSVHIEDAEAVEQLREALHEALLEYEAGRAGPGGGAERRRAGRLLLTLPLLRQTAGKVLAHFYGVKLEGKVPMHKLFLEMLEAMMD

Test [19] deals with Estrogen-related receptor gamma (Homo sapiens) (UniProt P62508). The experiment in a line: ATG_ERRg_TRANS: Attagene TRANS-FACTORIAL HepG2 Assay for human Estrogen-Related Receptor gamma (ERRg) (AID 2282977; active means hit-call score of the fitted dose curve at least 0.9, where 1 is the maximum;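 further: hits increase reporter signal over DMSO so potencies reflect activators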). The following applies: HepG2 Attagene TRANS reporter, ERRg transactivation. An outline of the steps:
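Readout: fluorescent reporter-mRNA fragments resolved by capillary electrophoresis after RT-PCR and HpaI cut. Cells: transiently transfected HepG2 carrying GAL4-UAS reporters driven by exogenous NR-Gal4 chimeras, dosed 24 h. Activity fitted upward relative to DMSO baseline.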

Each structure is given as a SMILES string. Inconclusive results are not listed. Calls of active or inactive are those of the source. How the source made its calls, unless noted: active means hit-call score of the fitted dose curve at least 0.9, where 1 is the maximum; inactive means score below 0.9.

Sequence of X-box-binding protein 1 (Homo sapiens) (P17861 whole entry, looked up): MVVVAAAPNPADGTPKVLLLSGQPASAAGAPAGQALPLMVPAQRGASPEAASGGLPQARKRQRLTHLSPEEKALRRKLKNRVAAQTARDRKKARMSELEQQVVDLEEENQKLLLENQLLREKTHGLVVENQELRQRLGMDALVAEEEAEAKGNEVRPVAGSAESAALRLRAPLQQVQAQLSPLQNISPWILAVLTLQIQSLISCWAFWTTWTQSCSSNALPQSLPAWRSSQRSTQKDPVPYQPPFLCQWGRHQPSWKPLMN
Sequence of Transcription factor Sp1 (Homo sapiens) (P08047 whole entry, looked up): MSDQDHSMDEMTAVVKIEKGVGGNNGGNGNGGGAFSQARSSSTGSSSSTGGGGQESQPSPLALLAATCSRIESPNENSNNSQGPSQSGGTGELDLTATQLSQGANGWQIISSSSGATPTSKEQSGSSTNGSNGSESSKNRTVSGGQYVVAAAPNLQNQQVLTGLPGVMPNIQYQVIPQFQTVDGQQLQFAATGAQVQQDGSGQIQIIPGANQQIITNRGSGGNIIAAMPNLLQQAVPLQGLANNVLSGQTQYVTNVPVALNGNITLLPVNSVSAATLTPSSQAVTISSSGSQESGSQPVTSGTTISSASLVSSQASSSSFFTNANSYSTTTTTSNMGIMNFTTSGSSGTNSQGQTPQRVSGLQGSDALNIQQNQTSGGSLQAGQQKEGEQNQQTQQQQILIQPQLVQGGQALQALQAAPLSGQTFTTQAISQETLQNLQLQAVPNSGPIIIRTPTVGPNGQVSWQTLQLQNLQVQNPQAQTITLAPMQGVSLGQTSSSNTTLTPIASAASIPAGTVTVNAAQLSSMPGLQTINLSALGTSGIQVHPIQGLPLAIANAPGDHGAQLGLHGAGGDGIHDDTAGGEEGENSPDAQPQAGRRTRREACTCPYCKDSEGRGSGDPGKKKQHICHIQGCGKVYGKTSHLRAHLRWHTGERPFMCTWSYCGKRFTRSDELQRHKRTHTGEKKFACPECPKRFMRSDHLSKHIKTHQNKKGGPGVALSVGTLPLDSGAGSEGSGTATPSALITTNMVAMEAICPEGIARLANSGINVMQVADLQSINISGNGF
Sequence of Signal transducer and activator of transcription 3 (Homo sapiens) (P40763 whole entry, looked up): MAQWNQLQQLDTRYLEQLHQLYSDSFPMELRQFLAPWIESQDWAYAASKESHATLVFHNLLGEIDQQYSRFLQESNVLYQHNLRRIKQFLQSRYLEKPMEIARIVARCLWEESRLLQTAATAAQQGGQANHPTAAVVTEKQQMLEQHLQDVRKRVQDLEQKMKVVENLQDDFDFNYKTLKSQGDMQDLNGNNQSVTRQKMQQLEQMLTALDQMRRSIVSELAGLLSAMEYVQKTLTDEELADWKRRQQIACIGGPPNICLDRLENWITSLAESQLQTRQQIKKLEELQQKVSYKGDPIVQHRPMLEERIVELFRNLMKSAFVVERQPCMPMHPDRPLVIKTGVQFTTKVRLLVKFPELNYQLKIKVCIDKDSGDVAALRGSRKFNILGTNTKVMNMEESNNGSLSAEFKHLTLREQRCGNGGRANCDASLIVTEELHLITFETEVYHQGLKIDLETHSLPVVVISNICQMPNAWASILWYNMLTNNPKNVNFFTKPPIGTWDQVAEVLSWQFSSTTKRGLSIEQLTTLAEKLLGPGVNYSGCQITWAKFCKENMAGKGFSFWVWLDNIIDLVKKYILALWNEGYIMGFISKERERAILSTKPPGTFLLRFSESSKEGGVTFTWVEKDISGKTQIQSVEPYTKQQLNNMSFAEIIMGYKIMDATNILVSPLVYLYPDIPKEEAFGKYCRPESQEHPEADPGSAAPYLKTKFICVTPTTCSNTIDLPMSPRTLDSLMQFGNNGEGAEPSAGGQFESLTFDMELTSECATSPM
Sequence of Paired box protein Pax-6 (Homo sapiens) (P26367 whole entry, looked up): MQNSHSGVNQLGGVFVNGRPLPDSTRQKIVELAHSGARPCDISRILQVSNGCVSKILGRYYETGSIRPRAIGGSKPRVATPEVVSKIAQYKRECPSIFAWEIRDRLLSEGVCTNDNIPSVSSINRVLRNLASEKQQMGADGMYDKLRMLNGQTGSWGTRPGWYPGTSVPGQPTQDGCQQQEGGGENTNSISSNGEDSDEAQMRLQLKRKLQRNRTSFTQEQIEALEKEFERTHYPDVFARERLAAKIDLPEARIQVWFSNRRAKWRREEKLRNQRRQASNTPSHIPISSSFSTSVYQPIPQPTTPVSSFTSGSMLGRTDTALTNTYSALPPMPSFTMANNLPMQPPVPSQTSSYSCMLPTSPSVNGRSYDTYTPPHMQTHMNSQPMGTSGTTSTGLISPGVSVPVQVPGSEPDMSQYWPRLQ
Sequence of Estrogen receptor (Homo sapiens) (P03372 whole entry, looked up, the tested form may be a part): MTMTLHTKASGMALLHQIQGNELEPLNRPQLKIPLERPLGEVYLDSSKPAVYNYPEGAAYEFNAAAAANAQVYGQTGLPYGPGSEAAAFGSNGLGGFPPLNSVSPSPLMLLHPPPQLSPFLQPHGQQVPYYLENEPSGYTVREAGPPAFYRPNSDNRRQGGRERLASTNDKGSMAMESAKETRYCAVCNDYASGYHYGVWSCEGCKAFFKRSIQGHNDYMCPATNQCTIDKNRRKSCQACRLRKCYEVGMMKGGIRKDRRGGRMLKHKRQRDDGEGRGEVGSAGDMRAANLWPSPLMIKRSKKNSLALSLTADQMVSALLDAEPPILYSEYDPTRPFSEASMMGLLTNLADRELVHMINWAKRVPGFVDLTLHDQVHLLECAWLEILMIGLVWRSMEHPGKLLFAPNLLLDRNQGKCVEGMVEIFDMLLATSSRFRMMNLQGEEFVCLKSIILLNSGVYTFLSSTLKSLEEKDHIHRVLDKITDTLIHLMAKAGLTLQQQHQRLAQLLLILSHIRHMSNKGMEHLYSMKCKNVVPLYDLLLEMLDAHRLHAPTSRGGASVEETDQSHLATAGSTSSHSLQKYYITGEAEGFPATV
Sequence of Estrogen-related receptor gamma (Homo sapiens) (P62508 whole entry, looked up, the tested form may be a part): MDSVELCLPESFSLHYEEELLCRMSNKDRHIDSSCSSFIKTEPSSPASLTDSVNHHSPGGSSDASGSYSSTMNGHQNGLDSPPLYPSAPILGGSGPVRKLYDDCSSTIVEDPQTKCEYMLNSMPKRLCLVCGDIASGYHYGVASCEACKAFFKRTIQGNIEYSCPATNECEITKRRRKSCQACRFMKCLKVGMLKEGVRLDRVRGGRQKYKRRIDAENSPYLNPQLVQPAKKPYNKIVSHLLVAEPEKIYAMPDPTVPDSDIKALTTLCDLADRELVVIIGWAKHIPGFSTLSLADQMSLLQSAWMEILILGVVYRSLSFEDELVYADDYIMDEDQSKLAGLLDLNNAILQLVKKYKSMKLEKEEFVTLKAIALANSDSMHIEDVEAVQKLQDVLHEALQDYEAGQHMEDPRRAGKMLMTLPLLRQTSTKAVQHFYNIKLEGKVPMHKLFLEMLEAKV

Regarding `COC(=O)CC(=O)OC`, the call in test [1], in test [2], in [3], in [4], in [5] and in test [6] was inactive. Further, the molecule was called inactive in test [7], in test [8], in test [9], in [10], in test [11] and in [12].

Regarding `Nc1ccc(Nc2ccccc2)cc1`, the result in [1], in test [13], in test [3], in [4], in [5] and in test [6] was inactive. In addition, the result in [7], in test [8], in test [9], in test [10], in test [12] and in [15] was inactive. Also, the AC50 in test [14] is 24.5 µM (active).

Consider `Cc1c(-c2cccnc2)c2ccccc2n1CCCCC(=O)O`, for which the call in test [1], in test [13], in [3], in [5], in test [6] and in test [7] was inactive. Further, the outcome in test [8], in [9], in test [10], in test [11], in [16] and in test [12] was inactive. In [15], the result was inactive. For the same molecule, in [2], the AC50 is 5.71 µM (active).

Consider `O=C(O)c1cc(N=Nc2ccc(S(=O)(=O)Nc3ccccn3)cc2)ccc1O`, for which the molecule was classed as inactive in test [1], in [2], in test [13], in test [3], in test [5] and in test [6]. The call in [7], in [8], in test [9], in [10], in [11] and in test [12] was inactive. The result in [15] and in [17] was inactive.

For `CC(=O)OCCC(C)C`, the outcome in test [1], in [2], in [13], in test [3], in test [5] and in test [6] was inactive. In addition, the result in test [7], in [8], in test [9], in test [10], in test [18] and in test [12] was inactive. In addition, the call in [17] was inactive.

In the case of `CCOC(=O)c1ccc(C2CCC(NC[C@H](O)COc3ccc(O)c(NS(C)(=O)=O)c3)CC2)cc1` (stereo partly specified), the AC50 is 46.5 µM (active) in [1]; 57.5 µM (active) in test [2]; 48.3 µM (active) in test [8]; 48.5 µM (active) in test [11]; 54.4 µM (active) in [12]. The call in test [3], in [4], in [5], in [6], in test [7] and in test [9] was inactive. The outcome in [10], in test [18], in test [15] and in [19] was inactive.

The term AC50 denotes the concentration giving half of the maximal activity seen.

Source of the values: PubChem BioAssay (EPA / NIEHS).
